# Compound activity (PubChem)
# Shown are actives, neighbours in structure and some others; about 19% of the full set was active somewhere.
# TDP1 cell noCPT – qHTS for Inhibitors of human tyrosyl-DNA phosphodiesterase 1 (TDP1): qHTS in cells in absence of CPT; 420,000 compounds, 15% hits; Potency, µM (titrated, usually from 46.2 µM), usual class: inhibitors; AID 686978, 2013; DT40 Tdp1-/- hTDP1 cells, no CPT, ATP luminescence, 48 h; further: nearly all actives have a fitted effect of over 55% in size
#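 Seeded 400 DT40-hTDP1 cells/well (vehicle DMSO, no 20 nM CPT); pinned compounds; ≥48 hr at 37 °C; CellTiter-Glo luminescence as viability measure.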
# IL-1B inflam inh – blocks inflammasome-driven IL-1 beta release; THP-1 LPS/ATP IL-1B secretion, AlphaLISA, 16 h; hits give low values; activity change, % at 57.5 µM; 360,000 compounds, 4.7% hits; AID 743279; in the data active means activity change below about -50%; inconclusive means mostly about -30% to -49%
#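 Secreted IL-1B measured by AlphaLISA bead assay after 16 h compound exposure of THP-1 cells; compounds (final up to 57.5 uM) added 1 h before LPS (250 ng/mL) and ATP (1.25 mM) stimulation; lower signal means less secretion.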
# ELG1 DNA repair – blocks ELG1-dependent DNA repair in HEK293T cells; HEK293T ELG1-luciferase reporter, luminescence, 16 h; DNA damage induced by 5-fluorouridine; Potency, µM (titrated, usually from 46.1 µM), usual class: inhibitors; 330,000 compounds, 2.3% hits; further: nearly all actives have a fitted effect of over 55% in size
#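 Cells (2,000 per well) received 5-fluorouridine plus test compound or DMSO and were incubated 16 hr at 37 °C, 5% CO2. Luciferase activity was read by luminescence 30 min after ONE-Glo addition; signal suppression marked inhibition of damage-induced ELG1 function.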
# DT40 TDP1 CPT – growth inhibition of DT40 Tdp1-/-;hTDP1 cells with camptothecin (screen for TDP1 inhibitors). AID 686979. chicken DT40 Tdp1-/-;hTDP1 cells + 20 nM CPT, ATP luminescence, 48 h. Potency, µM (highest dose often 46.2 µM), most hits filed as inhibitors. 420,000 compounds, 12% hits; further: nearly all actives have a fitted effect of over 55% in size
#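 Chicken DT40 Tdp1-/- cells complemented with human TDP1, 400 cells/well, exposed to compounds plus 20 nM camptothecin for at least 48 h at 37 C; viability read as ATP content by CellTiter-Glo luminescence.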
# HT1080 IDH1KD tx – kills HT-1080 cells with IDH1 knockdown. HT-1080 IDH1 knockdown viability, ATP luminescence, 48 h. Potency, µM (series often up to 46.1 µM), usual class: cytotoxic. 360,000 compounds, 2% hits. AID 686971
#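 Knockdown cells (IDH1KD HT-1080) received compounds 2 h after plating at 750 cells/well and were kept 48 h at 37 °C in 5% FBS RPMI. A CellTiter-Glo luminescence read gave % activity for curve fitting.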
# HT1080NT lethal – kills 2HG-producing HT-1080-NT fibrosarcoma cells; HT-1080-NT fibrosarcoma viability, CellTiter-Glo ATP luminescence, 48 h; Potency, µM (doses to about 46.1 µM), usual class: cytotoxic; 360,000 compounds, 1.6% hits; AID 686970;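 further: NT is the 2HG producing partner of a matched IDH1 knockdown line; nearly all actives have a fitted effect of over 55% in size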
#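 Viability of the 2HG-overproducing fibrosarcoma line after 48 hours of compound exposure at 37 degrees C was determined by luminescence with CellTiter-Glo, and concentration-effect curves were then fitted and categorized.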
# Hits are given with their value; i = inactive; ? = inconclusive; nt = no result shown; [ ] = remark or other dose. Unless noted, the call rests on the fitted dose curve; in most records, active means well fitted curve in the direction sought with a large enough effect; inconclusive means small, poorly fitted or top-dose-only effect, or another doubt; inactive means no such curve, though single readings can be large; an effect the other way counts as inactive or inconclusive.
SMILES,TDP1 cell noCPT,IL-1B inflam inh,ELG1 DNA repair,DT40 TDP1 CPT,HT1080 IDH1KD tx,HT1080NT lethal
C=CCC1(CCCCC)C(=O)NC(=S)NC1=O,i,i,nt,i,i,i
COC(=O)COc1ccc(Cl)cc1Cl,i,nt,nt,i,nt,nt
COc1ccc(CC(=O)Nc2ccc3c(C(F)(F)F)cc(=O)oc3c2)cc1OC,i,i,i,i,i,i
NS(=O)(=O)c1ccc(CCNC(=O)c2ccc(Cl)c(S(=O)(=O)N3CCCCC3)c2)cc1,23µM,i,16µM,?,i,i
CCOc1ccc(N2C(=O)/C(=C/c3ccc(C)o3)C(=O)NC2=S)cc1,26µM,i,i,?,i,i
CCOc1cc2c(cc1OCC)-n1cccc1C(c1ccc(OC)c(OC)c1)NC2 (configuration not stated),?,?,i,?,i,i
COC(=O)c1ccc(NC2=C(Cl)C(=O)OC2OC(=O)c2ccccc2)cc1 (configuration not stated),?,i,i,?,i,i
CCCCC[C@H]1CCCCC[C@H](O)C[C@@H](O)[C@H](O)/C=C/C(=O)O1,?,?,nt,?,i,i
N#Cc1c(Cl)cccc1Cl,i,nt,nt,i,nt,nt
C=CCN(CC#CCOc1ccccc1OC)CC=C,nt,nt,i,nt,nt,nt
O=C(COC(=O)Cc1ccccc1)Nc1cc(S(=O)(=O)N2CCCCC2)ccc1Cl,i,i,i,i,i,i
C/C=C(/C)C(=O)OC1CC[C@]2(C)C3CCC4[C@]5(O)CC(O)[C@]6(O)C(CN7CC(C)CCC7[C@]6(C)O)[C@]5(O)C[C@@]42O[C@]13O (some centres not stated),i,nt,nt,i,nt,nt
Cn1cc(C2=C(c3cn(C4CCN(Cc5ccccn5)CC4)c4ccccc34)C(=O)NC2=O)c2ccccc21,i,nt,nt,i,nt,nt
COc1cc2c(cc1OC)-c1c(OC)c(OC)c(CO)c3c1C(C2)N(C)CC3 (configuration not stated),i,nt,nt,i,nt,nt
CCOC(=O)[C@]12Cc3cc(C)ccc3[C@H]1N(CCC(=O)OC)C(=O)c1ccccc12,16µM,-113,nt,23µM,13µM,16µM
Cn1c(=O)oc2cc(S(=O)(=O)N3CCCC(C(=O)N4CCN(c5ccc(Cl)cc5)CC4)C3)ccc21 (configuration not stated),1.3µM,nt,nt,5.2µM,nt,nt
COc1ccc(N2C(=O)/C(=C/c3ccc(C)o3)C(=O)NC2=S)cc1,?,i,i,15µM,i,i
NC1CCc2cc(O)c(O)cc2C1 (configuration not stated),13µM,i,i,21µM,i,i
CCCCCn1c(=O)c(C(=O)Nc2ccccc2S(N)(=O)=O)c(O)c2ccccc21,4.61µM,?,?,6.51µM,?,i
CCCCCn1c(=O)c(C(=O)NCc2ccc(Cl)cc2)c(O)c2ccccc21,?,i,i,?,i,i
COC(=O)[C@@H]1C[C@@]1(C)[C@@H](NP(=O)(c1ccccc1)c1ccccc1)c1ccccc1,21µM,i,i,?,i,i
O=C(c1cncc(Br)c1)N1CCN(S(=O)(=O)c2ccc3ccccc3c2)CC1,i,i,?,i,i,i
COc1ccc(S(=O)(=O)Nc2cc([N+](=O)[O-])ccc2OC)cc1,21µM,i,?,?,16µM,13µM
Cc1cc(/C=C2\C(=O)NC(=O)N(c3ccc(Cl)cc3)C2=O)c(C)n1-c1sc2c(c1C#N)CCCC2,?,i,i,?,?,i
CCCCCCCCCC(=O)O[C@H]1CC[C@H]2[C@@H]3CCC4=CC(=O)CC[C@]4(C)[C@H]3CC[C@]12C,i,nt,nt,i,nt,nt
c1cc2n(c1)-c1c(ccc3c1OCO3)CNC2c1ccc2c(c1)OCO2 (configuration not stated),13µM,i,i,?,?,?
COc1cccc(Oc2c(C)oc3cc(OC(=O)N(C)C)ccc3c2=O)c1,i,i,i,?,i,i[9.24 µM]
O=C(C1CC(c2ccc(Cl)c(Cl)c2)=NO1)N1CCC2(CC1)OCCO2 (configuration not stated),15µM,-71,?,15µM,i[9.24 µM],i
NC(N)=NN=C(/C=C/c1ccc([N+](=O)[O-])o1)/C=C/c1ccc([N+](=O)[O-])o1,2.99µM,nt,nt,2.99µM,nt,nt
